# Experimental data from PubChem BioAssay (EPA / NIEHS).
# Records with an inconclusive call do not appear. Calls of active or inactive are those of the source. Rule for the calls: active = hit-call score of the fitted dose curve at least 0.9, where 1 is the maximum; inconclusive = response in the unintended direction; inactive = score below 0.9.
# Read-out: Broad substrate specificity ATP-binding cassette transporter ABCG2 (Homo sapiens) (UniProt Q9UNQ0)
# Assay: CLD_ABCG2_24hr: CellzDirect (CLD) Gene Expression Assay for ABC Transporter (ABCG2) at 24 hours (AID 2283685)
# Method: CLD_24hr is a cell-based, multiplexed-readout assay that uses hepatocyte, a human liver primary cell, with measurements taken at 24 hours after chemical dosing in a 96-well plate.CLD_ABCG2_24hr is one of 16 assay component(s) measured or calculated from the CLD_24hr assay. It is designed to make measurements of mRNA induction, a form of inducible reporter, as detected with chemiluminescence signals by Quantitative Nuclease Protection Assay (qNPA) technology.Data from the assay component CLD_ABCG2_24hr was analyzed at the endpoint, CLD_ABCG2_24hr, in the positive analysis fitting direction relative to DMSO as the negative control and baseline of activity. Using a type of inducible reporter, gain-of-signal activity can be used to understand changes in the reporter gene as they relate to the gene ABCG2. Furthermore, this assay endpoint can be referred to as a primary readout. To generalize the intended target to other relatable targets, this assay endpoint is annotated to the transporter intended target family, where subfamily is ABC transporter.
# Human hepatocyte cultures were treated daily for two consecutive days with fresh dosing solutions containing appropriate concentrations of the 320 ToxCast chemicals (chemical identities were blinded to CellzDirect and other ToxCast collaborators), vehicle control (0.2% DMSO), and positive control inducers as summarized in Table 1. Due to the large number of treatment groups and chemicals examined, the ToxCast chemicals were divided into two groups (spanning two independent cultures of hepatocytes from separate donor preparations (Hu778: ToxCast plates 1 and 2; Hu776: ToxCast plates 3 and 4). Each preparation of human hepatocyte cultures was treated with respective vehicle control, medium only control, set of six positive controls/reference chemicals for the five hepatic receptor pathways, and a subset of eight of the ToxCast chemicals (indoxacarb, pyrithiobac-sodium, norflurazon, cyhalofop-butyl, methomyl, thiram, acetochlor, and propiconazole). These replicate data, coupled with internal replicates designed within the blinded ToxCast chemical library, provided additional data to evaluate interindividual differences between hepatocyte preparations and their potential impact on chemical profiles.Cell morphology and integrity were evaluated using phase-contrast microscopy as an indicator of hepatocyte cell health (Tyson & Green, 1987). Cultures for each treatment group (i.e., media, vehicle [0.2% DMSO], positive control inducers [multiple concentrations], and the ToxCast chemicals [multiple concentrations]) were observed and cell morphology was assessed relative to vehicle control cultures at each harvest time point (0, 6, 24, or 48 h). […] Images were evaluated at the conclusion of the study to assess changes in cell integrity and account for the effects of chemical exposure on uncharacteristic changes in concentration-dependent gene expression profiles. The results from these determinations of apparent cytotoxicity were annotated (yes/no) alongside the corresponding qNPA data for reference.At the conclusion of each treatment period, hepatocyte cultures (96-well) were washed with 1 volume of HBSS, lysed by addition of 25 ul ArrayPlate lysis buffer (HTG, Tucson, AZ), and 70 ul/well of Denaturation Oil, denatured by incubation at 95C for 10 min, and frozen at approximately -70C until analysis by nuclease protection assay (qNPA) (Roberts et al., 2007). For qNPA analysis, cell lysates were thawed at 50C for approximately 30 min, qNPA probes were added, and samples were incubated at 95C for 10 min to begin the detection process by denaturing the target RNA, dissociating the duplexes and secondary structure hybridization. At the conclusion of the hybridization period, S1 nuclease reagent was added to each sample to digest all nonprotected nucleotides at 50C for 60-90 min. […]
# Sequence of Broad substrate specificity ATP-binding cassette transporter ABCG2 (Homo sapiens) (Q9UNQ0 whole entry, looked up): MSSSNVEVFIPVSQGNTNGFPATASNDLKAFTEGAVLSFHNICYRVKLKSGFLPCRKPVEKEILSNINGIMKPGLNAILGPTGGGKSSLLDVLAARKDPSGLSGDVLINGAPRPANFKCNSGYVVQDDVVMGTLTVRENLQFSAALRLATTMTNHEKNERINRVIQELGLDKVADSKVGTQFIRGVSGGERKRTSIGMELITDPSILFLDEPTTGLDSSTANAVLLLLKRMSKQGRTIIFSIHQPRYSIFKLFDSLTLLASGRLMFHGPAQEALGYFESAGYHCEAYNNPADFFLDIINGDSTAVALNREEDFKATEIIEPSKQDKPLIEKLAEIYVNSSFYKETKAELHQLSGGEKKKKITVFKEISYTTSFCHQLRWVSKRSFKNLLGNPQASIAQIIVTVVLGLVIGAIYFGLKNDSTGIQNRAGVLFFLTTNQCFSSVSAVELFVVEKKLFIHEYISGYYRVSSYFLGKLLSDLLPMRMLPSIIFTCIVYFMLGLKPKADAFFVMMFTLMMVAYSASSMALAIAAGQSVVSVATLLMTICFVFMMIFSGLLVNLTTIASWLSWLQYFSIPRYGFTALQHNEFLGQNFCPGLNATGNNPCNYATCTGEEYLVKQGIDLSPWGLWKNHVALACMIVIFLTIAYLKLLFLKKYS
row,Compound,outcome
1,CCC(C)OC(=O)N1CCCCC1CCO (stereo not given),inactive
2,COC(=O)CSc1cc(N=c2sc(=O)n3n2CCCC3)c(F)cc1Cl,inactive
3,COCCO,inactive
4,CCC(O)=C1C(=O)CC(C(=O)O)CC1=O (stereo not given),inactive
5,O=C(O)C1(C(=O)Nc2ccc(Cl)cc2Cl)CC1,inactive
6,CCCOC(=O)c1ccc(C(=O)OCCC)nc1,inactive
7,CSC(=O)c1cccc2nnsc12,inactive
8,CC(C)(C)[C@@H](O)[C@@H](Cc1ccc(Cl)cc1)n1cncn1,inactive
9,CC(C)(c1ccc(O)cc1)c1ccc(O)cc1,inactive
10,COc1c(Cl)ccc(Cl)c1C(=O)O,inactive
11,CCCN(CCC)C(=O)SCC,inactive
12,C#CCOC(=O)[C@@H](C)Oc1ccc(Oc2ncc(Cl)cc2F)cc1,inactive
13,CCOC(=O)C(C)Oc1ccc(Oc2nc3ccc(Cl)cc3o2)cc1 (stereo not given),inactive
14,CCCOC(=O)NCCCN(C)C,inactive
15,O=C(Nc1ccc([N+](=O)[O-])cc1Cl)c1cc(Cl)ccc1O,inactive
16,COC(=O)c1ccc(I)cc1S(=O)(=O)NC(=O)Nc1nc(C)nc(OC)n1,inactive
17,CCCCCCC(C)OC(=O)COc1nc(F)c(Cl)c(N)c1Cl (stereo not given),inactive
18,CCOC(=O)[C@H](C)Oc1ccc(Oc2nc3ccc(Cl)cc3o2)cc1,inactive
19,C=CCOC(Cn1ccnc1)c1ccc(Cl)cc1Cl (stereo not given),inactive
20,CCCCOC(=O)C(C)Oc1ccc(Oc2ccc(C(F)(F)F)cn2)cc1 (stereo not given),inactive
21,S=C([S-])NCCNC(=S)[S-].[Mn+2],inactive
22,CCCN(CCC)c1c([N+](=O)[O-])cc(C(F)(F)F)c(N)c1[N+](=O)[O-],inactive
23,S=C(S)NCCNC(=S)S.[Mn+2].[S-]C([S-])=NCCN=C([S-])[S-].[Zn+2],inactive
24,N#CSCSc1nc2ccccc2s1,inactive
25,CCSC(=O)N(CC(C)C)CC(C)C,inactive
26,CCOC(=O)NCCOc1ccc(Oc2ccccc2)cc1,inactive
27,OB(O)O,inactive
28,CCOC(=O)COc1cc(-n2ncc(C(F)(F)F)c(C)c2=O)c(F)cc1Cl,inactive
29,Cc1nn(C)c(Oc2ccccc2)c1C=NOCc1ccc(C(=O)OC(C)(C)C)cc1,inactive
30,CCCCOC(=O)[C@@H](C)Oc1ccc(Oc2ccc(C(F)(F)F)cn2)cc1,inactive
